Assay results reported in PubChem BioAssay AID1159580 (chemical genetic matrix, 2015).
The campaign covered roughly 5,500 compounds. About 2,000 (36%) were called active. Inconclusive results (about 18%) are left out. Rule as the data show it: active = normalized growth mostly below about 0.91 (no sharp cut-off); inconclusive = no clear call, values can overlap the other calls; inactive = mostly above about 0.92. This is one part of the list.

Experiment: chemical genetic growth profiling, strain panel (AID 1159580);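 also: tested at 20 µM; growth read once vehicle control cultures reached saturation at 30 °C; 1 = growth at the plate median or of vehicle wells; lower values mean less growth of the strain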
Settings: S. cerevisiae deletion strains, growth OD
[1] = locus YHR030C, strain SLT2, stronger effect = lower value
[2] = locus YHR079C, strain IRE1, stronger effect = lower value
[3] = locus YJL095W, strain BCK1, stronger effect = lower value
[4] = locus YJR066W, strain TOR1, stronger effect = lower value
[5] = locus YLR113W, strain HOG1, stronger effect = lower value
[6] = locus YNL183C, strain NPR1, stronger effect = lower value
[7] = locus YOR231W, strain MKK1, stronger effect = lower value
[8] = locus YPL256C, strain CLN2, stronger effect = lower value
[9] = locus YAL040C, strain CLN3, stronger effect = lower value
[10] = locus YCL061C, strain MRC1 (second series), stronger effect = lower value
[11] = locus YDR150W, strain NUM1, stronger effect = lower value
[12] = locus YDR363W, strain ESC2, stronger effect = lower value
[13] = locus YER002W, strain NOP16, stronger effect = lower value
[14] = locus YMR263W, strain SAP30, stronger effect = lower value
[15] = locus YMR307W, strain GAS1, stronger effect = lower value
[16] = locus YNL128W, strain TEP1, stronger effect = lower value
[17] = locus YNL153C, strain GIM3, stronger effect = lower value
[18] = locus YNL175C, strain NOP13, stronger effect = lower value
[19] = locus YNL197C, strain WHI3, stronger effect = lower value
[20] = locus YNL224C, strain SQS1, stronger effect = lower value
[21] = locus YOR083W, strain WHI5 (second series), stronger effect = lower value
[22] = locus YJR075W, strain HOC1, stronger effect = lower value
[23] = locus YPL055C, strain LGE1, stronger effect = lower value
[24] = locus YPL241C, strain CIN2, stronger effect = lower value
[25] = locus YNL322C, strain KRE1, stronger effect = lower value

Measured: normalized growth

C[N+]12CC[C@@]34c5ccccc5N5C(=O)CC6OCC=C(C1)[C@H](CC32)[C@@H]6C54 (stereo partly specified)
inactive: [1] 1.02 | [2] 1 | [3] 0.99 | [4] 0.942 | [5] 0.995 | [6] 0.933 | [7] 0.998 | [8] 0.986

N[C@@H](Cn1cc(I)c(=O)[nH]c1=O)C(=O)O
inactive: [9] 0.979 | [10] 0.992 | [11] 0.988 | [12] 1.01 | [13] 0.979 | [14] 1 | [15] 0.992 | [16] 0.977 | [17] 1.03 | [18] 0.993 | [19] 1 | [20] 0.99 | [21] 0.998

CCCn1c(=O)[nH]c(=O)c2[nH]cnc21
inactive: [9] 1.05 | [10] 1.01 | [12] 1.02 | [13] 0.999 | locus YGR229C, strain SMI1, stronger effect = lower value 1 | [22] 1 | [18] 1.01 | [19] 1.01 | [20] 1 | [21] 1 | [23] 1.02 | [24] 1.01

O=c1[nH]c(=O)n([C@H]2C[C@H](O)[C@@H](CO)O2)cc1/C=C/Br
inactive: locus YAL013W, strain DEP1, stronger effect = lower value 1.02 | [9] 0.98 | [10] 1 | [11] 0.994 | [12] 1.03 | [13] 0.977 | [14] 0.998 | [15] 1.01 | [16] 0.944 | [17] 0.999 | [18] 0.964 | [19] 0.936 | [20] 0.994 | [25] 0.999 | [21] 0.999 | [23] 0.998 | [24] 0.99

CCCCOc1cc(CC2CNC(=O)N2)ccc1OC (stereo unspecified)
inactive: locus YAL021C, strain ccr4, stronger effect = lower value 0.939 | locus YAL026C, strain drs2, stronger effect = lower value 1 | locus YAL030W, strain snc1, stronger effect = lower value 1.01 | [9] 1.08 | locus YBL061C, strain skt5, stronger effect = lower value 0.998 | locus YBR009C, strain hhf1, stronger effect = lower value 1.06 | locus YBR023C, strain chs3, stronger effect = lower value 0.992 | locus YBR171W, strain sec66, stronger effect = lower value 0.984 | locus YBR231C, strain swc5, stronger effect = lower value 1.01 | locus YBR279W, strain paf1, stronger effect = lower value 0.999 | locus YCL011C, strain gbp2, stronger effect = lower value 0.984 | locus YCL016C, strain dcc1, stronger effect = lower value 1 | [10] 1 | locus YCL061C, strain MRC1, stronger effect = lower value 0.985 | locus YCL069W, strain vba3, stronger effect = lower value 0.994 | locus YCR088W, strain abp1, stronger effect = lower value 0.987 | locus YDL005C, strain med2, stronger effect = lower value 0.986 | locus YDL040C, strain nat1, stronger effect = lower value 0.999 | locus YDR001C, strain nth1, stronger effect = lower value 0.988 | locus YDR069C, strain doa4, stronger effect = lower value 1.01 | locus YDR137W, strain rgp1, stronger effect = lower value 0.971 | [11] 1.01 | locus YDR159W, strain sac3, stronger effect = lower value 1.07 | locus YDR195W, strain ref2 0.992 | locus YDR297W, strain sur2, stronger effect = lower value 0.993 | locus YDR334W, strain swr1, stronger effect = lower value 0.968 | locus YDR335W, strain msn5, stronger effect = lower value 0.98 | locus YDR392W, strain spt3, stronger effect = lower value 0.975 | locus YEL003W, strain gim4, stronger effect = lower value 0.998 | locus YEL037C, strain rad23, stronger effect = lower value 0.994 | locus YEL061C, strain CIN8 (second series), stronger effect = lower value 0.981 | [13] 1.01 | locus YER015W, strain faa2, stronger effect = lower value 0.994 | locus YER016W, strain bim1, stronger effect = lower value 1.01 | locus YER111C, strain swi4, stronger effect = lower value 1.01 | locus YER155C, strain BEM2 (second series), stronger effect = lower value 1.04 | locus YFR010W, strain ubp6, stronger effect = lower value 0.994 | locus YGL167C, strain pmr1, stronger effect = lower value 1 | locus YGL173C, strain kem1, stronger effect = lower value 0.991 | locus YGL227W, strain vid30, stronger effect = lower value 1 | locus YGL240W, strain doc1, stronger effect = lower value 1.04 | locus YGL253W, strain hxk2, stronger effect = lower value 0.999 | locus YHR013C, strain ard1, stronger effect = lower value 0.979 | locus YHR027C, strain rpn1, stronger effect = lower value 0.992 | [1] 0.97 | [2] 0.973 | locus YHR142W, strain chs7, stronger effect = lower value 0.914 | locus YJL092W, strain hpr5, stronger effect = lower value 0.967 | locus YJL095W, strain BCK1 (second series), stronger effect = lower value 0.989 | [3] 0.978 | locus YJL115W, strain asf1, stronger effect = lower value 0.99 | locus YJL129C, strain trk1, stronger effect = lower value 0.965 | locus YJL154C, strain vps35, stronger effect = lower value 0.993 | locus YJL164C, strain tpk1, stronger effect = lower value 0.972 | locus YJL166W, strain qcr8, stronger effect = lower value 0.996 | locus YJL187C, strain SWE1, stronger effect = lower value 0.998 | [4] 0.935 | [22] 1.01 | locus YKL160W, strain elf1, stronger effect = lower value 0.954 | locus YKR026C, strain gcn3, stronger effect = lower value 0.981 | locus YKR091W, strain srl3, stronger effect = lower value 0.989 | locus YLL001W, strain dnm1, stronger effect = lower value 0.988 | locus YLL026W, stronger effect = lower value 0.998 | locus YLL041C, strain sdh2, stronger effect = lower value 0.984 | locus YLR027C, strain aat2, stronger effect = lower value 0.982 | [5] 0.978 | locus YLR221C, strain rsa3, stronger effect = lower value 0.971 | locus YLR258W, strain gsy2, stronger effect = lower value 1.02 | locus YLR262C, strain YPT6 (second series), stronger effect = lower value 1 | locus YLR320W, strain mms22, stronger effect = lower value 1.02 | locus YLR342W, strain FKS1, stronger effect = lower value 1 | locus YLR357W, strain rsc2, stronger effect = lower value 1.02 | locus YLR370C, strain arc18, stronger effect = lower value 0.978 | locus YLR384C, strain iki3, stronger effect = lower value 0.993 | locus YML120C, strain ndi1, stronger effect = lower value 0.968 | locus YMR058W, strain fet3, stronger effect = lower value 0.978 | locus YMR125W, strain sto1, stronger effect = lower value 1.02 | locus YMR129W, stronger effect = lower value 0.992 | locus YMR205C, strain PFK2, stronger effect = lower value 1.06 | locus YMR231W, strain pep5, stronger effect = lower value 1 | locus YNL071W, strain lat1, stronger effect = lower value 0.987 | [16] 1.01 | [18] 1.02 | [6] 0.956 | [19] 1.03 | locus YNL209W, strain ssb2, stronger effect = lower value 1 | [20] 1.01 | locus YNL248C, strain rpa49, stronger effect = lower value 0.93 | locus YNL322C, strain KRE1 (second series), stronger effect = lower value 0.987 | [25] 1.02 | locus YNR049C, strain mso1, stronger effect = lower value 0.992 | locus YOR001W, strain rrp6, stronger effect = lower value 0.951 | locus YOR070C, strain gyp1, stronger effect = lower value 1.01 | locus YOR080W, strain dia2, stronger effect = lower value 0.99 | [21] 1 | locus YOR083W, strain WHI5, stronger effect = lower value 0.944 | locus YOR106W, strain vam3, stronger effect = lower value 0.958 | [7] 0.976 | locus YOR265W, strain rbl2, stronger effect = lower value 0.998 | locus YOR270C, strain vph1, stronger effect = lower value 0.94 | locus YOR290C, strain snf2, stronger effect = lower value 0.987 | locus YPL051W, strain arl3, stronger effect = lower value 0.963 | locus YPL078C, strain atp4, stronger effect = lower value 0.921 | locus YPL106C, strain sse1, stronger effect = lower value 1.04 | locus YPL240C, strain hsp82, stronger effect = lower value 0.99 | [8] 0.948
